WT yeast gro inh: growth inhibition of WT yeast, mitochondrial fusion screen; inhibition, % at 10 µM; mitochondrial fusion phenotypic screen, WT strain; 2.1% of 190,000 active; in the data active means inhibition above about 58%; tested in S. cerevisiae
L major viab: reduces viability of Leishmania major promastigotes | AID 1063 | resazurin fluorescence viability | 9% of 200,000 active | inhibition, % at 10 µM; in the data active means inhibition above about 50%;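 further: promastigotes grown with compound for 44 hours at 28 °C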
Arbovirus inh: blocks arbovirus infection; arbovirus infection cell-based antiviral screen; inhibition, % at 10 µM; 0.37% of 200,000 active; AID 1251; in the data active means inhibition above about 30%
CHOP inhibitor: blocks CHOP induction under ER stress; CHO-K1 CHOP-promoter luciferase, tunicamycin-induced, 15-18 h; 3.8% of 220,000 active; inhibition, % at 10 µM;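 active means compounds that reduced the stress-induced luciferase reporter signal by more than about 70% of percent inhibition, limit read from the data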;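 further: 0% = tunicamycin plus vehicle and 100% = wells without tunicamycin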
Numbers without * were called inactive; ! = not confirmed by another sample. An excerpt weighted towards active compounds, which were near 12% of everything screened.

How did CC(C)Cn1c(N)c(C(=O)COC(=O)c2cccnc2Cl)c(=O)n(C)c1=O do in these assays?
WT yeast gro inh: -33; L major viab: 17; Arbovirus inh: 19; CHOP inhibitor: 9

Results for CSc1ccccc1NC(=O)CN(C)CC(=O)Nc1ccc(Cl)cc1F ?
WT yeast gro inh: 42; L major viab: -7; Arbovirus inh: -1; CHOP inhibitor: 26

How did Cc1nc(CS(=O)(=O)c2ccccn2)sc1C(=O)NNC(=O)c1ccc(Cl)cc1 do in these assays?
CHOP inhibitor: 1

How did CCSC(=O)NC12CC3CC(CC(C3)C1)C2 do in these assays?
WT yeast gro inh: 0; L major viab: 0; Arbovirus inh: 10; CHOP inhibitor: 52

How did Cc1ccc(S(=O)(=O)Nc2ccccc2CNc2ccc(Br)cn2)cc1 do in these assays?
WT yeast gro inh: 65*; L major viab: 9; Arbovirus inh: -26; CHOP inhibitor: 70

How did CCCCOc1ccc(C(=O)Nc2ccc(N3CCN(C)CC3)cc2)cc1 do in these assays?
WT yeast gro inh: 24; L major viab: 63*; Arbovirus inh: -19; CHOP inhibitor: -29

Results for O=C(Nc1cccc(O)c1)c1ccc(Br)cc1 ?
WT yeast gro inh: 1; L major viab: 9; Arbovirus inh: 7; CHOP inhibitor: -3

How did CCC(C)NCCCOc1c(C)cc(C)cc1Br (stereo not drawn) do in these assays?
WT yeast gro inh: 10; L major viab: 99*; Arbovirus inh: -15; CHOP inhibitor: 12

Results for CCCCNC(=O)CCCCCNS(=O)(=O)c1ccc(Br)cc1 ?
WT yeast gro inh: 0; L major viab: 4; Arbovirus inh: 5; CHOP inhibitor: 10

Results for C/C(=N\NC(=O)Nc1ccccc1)c1ccc2ccccc2c1 ?
WT yeast gro inh: 4; L major viab: -1; Arbovirus inh: 6; CHOP inhibitor: 80*

What do the screens show for `Cc1c(Cl)cccc1NC(=S)NCc1ccc(Cl)cc1`?
L major viab: -1

Results for CC(=O)Nc1cccc(OCC(=O)Nc2sccc2C(N)=O)c1 ?
CHOP inhibitor: -17

Results for O=S(=O)(Cc1ccccc1)N1CCCC1 ?
WT yeast gro inh: 9; L major viab: -1; Arbovirus inh: -7; CHOP inhibitor: 12

How did N#Cc1ccc(-c2ccc(OCC(O)CN3CCOCC3)cc2)cc1 (stereo not drawn) do in these assays?
WT yeast gro inh: 0; L major viab: 84*; Arbovirus inh: -4; CHOP inhibitor: 14

Results for Cc1ccc(-n2c(C)cc(C)c(C#N)c2=O)cc1 ?
WT yeast gro inh: 4; L major viab: -6; Arbovirus inh: 4; CHOP inhibitor: -1

How did O=C(Cc1ccc(Cl)cc1)N/N=C1\CCCc2ccccc21 do in these assays?
WT yeast gro inh: 30; L major viab: 3; Arbovirus inh: 11; CHOP inhibitor: 5

Results for O=C(NCc1cccnc1)C(=O)NCC(c1ccco1)N1CCOCC1 (stereo not drawn) ?
WT yeast gro inh: -10; L major viab: -14; Arbovirus inh: 6; CHOP inhibitor: 18

Results for Cc1ccc(C(=O)Nc2nnc(COc3ccccc3)s2)cc1 ?
WT yeast gro inh: -13; L major viab: -5; Arbovirus inh: -4; CHOP inhibitor: 5

Results for c1cc2c(cc1-c1csc(NNC3=NCCCCC3)n1)OCCO2 ?
WT yeast gro inh: 30; L major viab: 33; Arbovirus inh: 4; CHOP inhibitor: 4

What do the screens show for `Cc1cc(=O)[nH]c(N=N/C(=N/Nc2ccc(O)cc2)c2ccccc2)n1`?
WT yeast gro inh: 42; L major viab: 94*; Arbovirus inh: -35; CHOP inhibitor: 50

Results for CN1CCN(c2cc(-c3ccccc3)nc3cc(-c4ccc(F)cc4)nn23)CC1 ?
WT yeast gro inh: 84*; L major viab: 100*; Arbovirus inh: 4; CHOP inhibitor: 58

What do the screens show for `O=C(Nc1ccc(F)cc1)c1ccccc1CC[N+](=O)[O-]`?
WT yeast gro inh: -1; L major viab: -2; Arbovirus inh: -9; CHOP inhibitor: 26

Results for Cc1cc(N)ccc1-n1c(C)ccc1C ?
WT yeast gro inh: 7; L major viab: -8; Arbovirus inh: -4; CHOP inhibitor: 34

What do the screens show for `CCc1cc(C(=O)O)c(NC(=O)/C=C/c2ccc(OC)cc2)s1`?
CHOP inhibitor: -11

What do the screens show for `O=C(COc1ccc(Cl)cc1)Nc1ccc(N2CCN(C(=O)c3ccco3)CC2)cc1`?
WT yeast gro inh: 7; L major viab: 4; Arbovirus inh: 6; CHOP inhibitor: 74*

Results for CCN(CC)S(=O)(=O)c1cccc(C(=O)Nc2cc3oc4ccccc4c3cc2OC)c1 ?
WT yeast gro inh: -8; L major viab: 80*; Arbovirus inh: -5; CHOP inhibitor: -39

Results for Cc1cc(C)c2oc(-c3ccc(C)c(NC(=S)NC(=O)/C=C/c4ccco4)c3)nc2c1 ?
WT yeast gro inh: 5; L major viab: 71*; Arbovirus inh: 14; CHOP inhibitor: 29

What do the screens show for `Cc1cc(C=O)c(C)n1-c1cc(C(F)(F)F)ccc1N1CCOCC1`?
WT yeast gro inh: 9; L major viab: 94*; Arbovirus inh: -13; CHOP inhibitor: 21

How did COC(=O)c1c(NC(=O)CCNCc2ccco2)sc2c1CCC2 do in these assays?
CHOP inhibitor: 6

What do the screens show for `Cc1ccc(C2=Nc3ccccc3SC(c3cccc([N+](=O)[O-])c3)C2)cc1` (stereo not drawn)?
CHOP inhibitor: -6

Results for Cc1cc(C(=O)c2ccccc2)c(NC(=O)CCl)s1 ?
WT yeast gro inh: 1; L major viab: 100*; Arbovirus inh: 4; CHOP inhibitor: -152

What do the screens show for `CN1CCc2c(c3ccccc3n2Cc2ccccc2)C1`?
WT yeast gro inh: 3; L major viab: 100*; Arbovirus inh: -8; CHOP inhibitor: 31

What do the screens show for `NC(=O)c1nn(-c2ccccc2)nc1NC(=O)Cn1nnc(-c2ccccc2)n1`?
WT yeast gro inh: 4; L major viab: -5; Arbovirus inh: 3; CHOP inhibitor: 72*

What do the screens show for `Cc1ccc(CNC(=O)CCNC(=O)c2ccco2)cc1`?
WT yeast gro inh: 95*; L major viab: -5; Arbovirus inh: 4; CHOP inhibitor: 3

Results for CC(=O)NCC(=O)NNC1CC(=O)N(c2cccc(Cl)c2)C1=O (stereo not drawn) ?
CHOP inhibitor: 8

How did CC(C)(C)n1nc(-c2ccc(Cl)cc2)c2c(N)ncnc21 do in these assays?
WT yeast gro inh: 3; L major viab: -5; Arbovirus inh: -11; CHOP inhibitor: 84*

Results for CC1(CCc2ccc3c(c2)OCO3)NC(=O)c2ccccc2N1 (stereo not drawn) ?
WT yeast gro inh: 2; L major viab: 100*; Arbovirus inh: 2; CHOP inhibitor: 11

Results for Cc1nc2ccccc2n1/N=C/c1ccc([N+](=O)[O-])o1 ?
L major viab: 101*

How did O=C(NNc1c(Cl)cc(Cl)cc1Cl)c1cccc([N+](=O)[O-])c1 do in these assays?
WT yeast gro inh: 86; L major viab: 79*; Arbovirus inh: 29; CHOP inhibitor: 67
